Experimental data reported in PubChem BioAssay.
A number with no mark means an inactive call. For some assays here: Entries with a potency or affinity are not part of this list. Calls of active or inactive are those of the source. Unless noted, the rule behind the calls is not given here.

What was measured:
[1] = antimalarial activity against Dd2 strain (AID 2302;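 active = growth inhibition above 50% at the single 2 µM test dose, taken to imply half-maximal potency below 2 µM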;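 note: 0% = DMSO untreated growth and 100% = chloroquine plus artemisinin killed control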); details: P. falciparum Dd2 in RBCs, LDH growth readout, 72 h; at 2 µM; stronger effect = higher value
[2] = HepG2 cytotoxicity, primary screen, cytotoxicity control for P. falciparum antimalarial project, cell-based, ATP luminescence (AID 2303;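 active = inhibition above 50%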;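 note: 0% = DMSO wells and 100% = digitonin-killed cells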); details: HepG2 viability, 24-48 h, at 10 µM, stronger effect = higher value
[3] = molecular target: L-lactate dehydrogenase (Plasmodium falciparum (isolate CDC / Honduras)) (UniProt Q27743); assay: PfLDH activity inhibition – cell lysate, 3D7 strain, counter-screen for P. falciparum growth inhibition project (AID 2304);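 note: 0% = vehicle and 100% = reference inhibitor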; details: P. falciparum 3D7 crude extract, LDH APAD/NBT absorbance; at 2 µM; stronger effect = higher value
Sequence of L-lactate dehydrogenase (Plasmodium falciparum (isolate CDC / Honduras)) (Q27743 whole entry, looked up): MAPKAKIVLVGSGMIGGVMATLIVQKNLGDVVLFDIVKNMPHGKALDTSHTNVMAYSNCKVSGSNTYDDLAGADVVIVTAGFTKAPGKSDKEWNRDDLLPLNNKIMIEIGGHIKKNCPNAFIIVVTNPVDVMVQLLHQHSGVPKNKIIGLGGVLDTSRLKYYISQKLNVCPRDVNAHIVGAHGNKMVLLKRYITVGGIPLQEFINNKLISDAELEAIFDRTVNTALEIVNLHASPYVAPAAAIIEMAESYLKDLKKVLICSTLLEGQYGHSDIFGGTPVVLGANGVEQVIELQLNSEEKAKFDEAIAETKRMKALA

[4] = inhibition of 3D7 malaria parasite growth – strain 3D7 (AID 2306);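 note: 0% = DMSO wells and 100% = chloroquine plus artemisinin control wells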; details: P. falciparum 3D7 erythrocytic growth, LDH absorbance, 72 h; at 2 µM; stronger effect = higher value
[5] = molecular target: Calcium-dependent protein kinase 1 (Plasmodium falciparum (isolate 3D7)) (UniProt P62344); assay: PfCDPK1 kinase inhibitors, biochemical, TCAMS library (AID 1159585; cut-off not given, nearly all actives have IC50 up to about 0.98 µM;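 note: inhibitors leave more ATP so luminescence rises with inhibition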); details: recombinant PfCDPK1, Kinase-Glo ATP depletion luminescence
Sequence of Calcium-dependent protein kinase 1 (Plasmodium falciparum (isolate 3D7)) (P62344 whole entry, looked up): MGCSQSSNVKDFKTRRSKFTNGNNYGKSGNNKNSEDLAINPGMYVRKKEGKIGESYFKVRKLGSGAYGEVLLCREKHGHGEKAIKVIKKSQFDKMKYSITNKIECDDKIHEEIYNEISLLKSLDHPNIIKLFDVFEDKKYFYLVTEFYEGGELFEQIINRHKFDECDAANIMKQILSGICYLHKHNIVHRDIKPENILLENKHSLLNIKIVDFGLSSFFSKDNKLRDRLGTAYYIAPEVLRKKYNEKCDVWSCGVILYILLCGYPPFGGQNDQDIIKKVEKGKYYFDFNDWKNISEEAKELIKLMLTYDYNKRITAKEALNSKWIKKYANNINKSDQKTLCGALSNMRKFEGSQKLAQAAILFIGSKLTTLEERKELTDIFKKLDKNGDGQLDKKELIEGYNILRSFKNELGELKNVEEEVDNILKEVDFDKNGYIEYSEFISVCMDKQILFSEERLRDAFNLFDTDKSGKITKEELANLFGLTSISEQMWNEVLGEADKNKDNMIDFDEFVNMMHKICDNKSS

[6] = molecular target: Plasmodium falciparum protein kinase 6 (PK6, PF3D7_1337100) (UniProt Q8IDW1); assay: PfPK6 kinase inhibitors, biochemical, TCAMS library (AID 1159586); details: recombinant PfPK6, Kinase-Glo ATP depletion luminescence
Sequence of Plasmodium falciparum protein kinase 6 (PK6, PF3D7_1337100) (Q8IDW1 1-305): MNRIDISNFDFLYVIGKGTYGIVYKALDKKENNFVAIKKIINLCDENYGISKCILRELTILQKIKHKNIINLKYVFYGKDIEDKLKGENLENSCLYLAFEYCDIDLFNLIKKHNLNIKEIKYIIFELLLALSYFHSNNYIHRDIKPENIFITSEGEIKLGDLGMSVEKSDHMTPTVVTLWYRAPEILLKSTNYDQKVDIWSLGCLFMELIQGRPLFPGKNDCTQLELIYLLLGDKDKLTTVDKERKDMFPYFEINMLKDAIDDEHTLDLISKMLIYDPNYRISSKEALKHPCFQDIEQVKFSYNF

[7] = molecular target: Protein kinase 7 (PK7), Plasmodium falciparum 3D7 (PF3D7_0213400) (UniProt Q7YTF7); assay: inhibition of Plasmodium PK7 catalytic activity – biochemical, TCAMS antimalarial set, Kinase-Glo luminescence (AID 1159587); details: recombinant PfPK7, Kinase-Glo ATP depletion luminescence
Sequence of Protein kinase 7 (PK7), Plasmodium falciparum 3D7 (PF3D7_0213400) (Q7YTF7 1-343): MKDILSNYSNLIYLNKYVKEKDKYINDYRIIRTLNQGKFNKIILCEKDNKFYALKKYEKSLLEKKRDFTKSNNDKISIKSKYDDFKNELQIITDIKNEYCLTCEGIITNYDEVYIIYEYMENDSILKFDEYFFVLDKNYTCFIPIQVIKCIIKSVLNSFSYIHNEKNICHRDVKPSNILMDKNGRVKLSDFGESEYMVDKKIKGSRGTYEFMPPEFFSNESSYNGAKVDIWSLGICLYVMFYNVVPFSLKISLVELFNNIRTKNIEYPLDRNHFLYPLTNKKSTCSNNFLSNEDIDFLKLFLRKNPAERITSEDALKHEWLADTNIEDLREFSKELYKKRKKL

[8] = molecular target: Calcium-dependent protein kinase 4 (Plasmodium falciparum (isolate 3D7)) (UniProt Q8IBS5); assay: PfCDPK4 kinase inhibitors, biochemical, TCAMS library (AID 1159588; cut-off not given, nearly all actives have IC50 up to about 0.91 µM); details: recombinant PfCDPK4, Kinase-Glo ATP depletion luminescence
Sequence of Calcium-dependent protein kinase 4 (Plasmodium falciparum (isolate 3D7)) (Q8IBS5 whole entry, looked up): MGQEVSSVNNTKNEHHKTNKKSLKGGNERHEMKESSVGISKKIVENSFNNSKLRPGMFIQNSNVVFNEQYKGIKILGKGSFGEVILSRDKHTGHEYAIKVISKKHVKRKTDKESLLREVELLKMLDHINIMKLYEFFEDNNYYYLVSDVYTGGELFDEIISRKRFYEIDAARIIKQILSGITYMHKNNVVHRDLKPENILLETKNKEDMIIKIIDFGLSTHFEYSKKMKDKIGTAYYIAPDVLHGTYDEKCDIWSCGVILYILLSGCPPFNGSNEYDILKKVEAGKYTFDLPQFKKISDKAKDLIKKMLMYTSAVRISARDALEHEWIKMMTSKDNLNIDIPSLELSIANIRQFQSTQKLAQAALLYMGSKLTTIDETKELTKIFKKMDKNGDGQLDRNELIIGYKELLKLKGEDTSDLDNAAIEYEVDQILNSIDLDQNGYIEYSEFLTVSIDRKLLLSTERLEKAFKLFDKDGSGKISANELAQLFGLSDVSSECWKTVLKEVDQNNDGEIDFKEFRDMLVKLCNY

Row | Compound | growth inhibition [1] | inhibition [2] | inhibition [3] [%] | growth inhibition [4] | outcome [5] | outcome [6] | outcome [7] | outcome [8]
1 | COc1cc(Br)c(S(=O)(=O)n2cc(CN3CCC(N)CC3)c3cc(Cl)ccc32)cc1OC | 32% | 27% | -4 | 99% (active) | inactive | inactive | inactive | inactive
2 | Cc1cc(C)c(CON2C(N)=NC(N)=NC2(C)C)cc1C | 93% (active) | 65% (active) | 2 | 92% (active) | inactive | inactive | inactive | inactive
3 | Cc1nnc2c(NC(=O)NC3CCCC3)cc3ccc(-c4cccc(CN5CCN(C)CC5)c4)cc3n12 | 68% (active) | 54% (active) | 2 | 91% (active) | inactive | inactive | inactive | inactive
4 | COc1ccc2nccc([C@@H](O)CN3CCC(NCc4cc5sccc5nc4C(F)(F)F)CC3)c2c1 | 67% (active) | 22% | 4 | 89% (active) | inactive | inactive | inactive | inactive
5 | CC1(CCc2ccccc2)N=C(N)N(Cc2ccccc2)C(=O)C1c1ccc(Cl)c(Cl)c1 (configuration not stated) | 96% (active) | 100% (active) | -4 | 97% (active) | inactive | inactive | inactive | inactive
6 | COC(=O)Nc1ccc(-c2ccc(C(=O)NC3CCN(C[C@H](O)c4ccnc5ccc(OC)cc45)CC3)cc2)c(C)c1 | 97% (active) | 32% | -2 | 100% (active) | inactive | inactive | inactive | inactive
7 | CC(CCc1ccccc1)NCC(O)c1ccc2c3c(cccc13)C(=O)N2C (configuration not stated) | 57% (active) | 37% | -2 | 99% (active) | inactive | inactive | inactive | inactive
8 | N#Cc1ccc2c(c1)CCN(CCC1CCC(NC(=O)/C=C/c3nc4ccccc4s3)CC1)CC2 (configuration not stated) | -2% | 6% | -4 | 90% (active) | inactive | inactive | inactive | inactive
9 | CCOC(=O)CNCC(=O)c1ccc(OCc2ccccc2)cc1 | 43% | 4% | -3 | 95% (active) | inactive | inactive | inactive | inactive
10 | Cc1cc(=O)c(-c2ccc(OCc3ccc(OC(F)(F)F)cc3)cc2)c(C)[nH]1 | 92% (active) | 3% | 3 | 97% (active) | inactive | inactive | inactive | inactive
11 | CCOc1ccc2nc(C)cc(NN=Cc3ccc(Cl)cc3)c2c1 | 100% (active) | 0% | 5 | 100% (active) | inactive | inactive | inactive | inactive
12 | O=C(NCCN1CCCC1)c1cccc(-c2ccc(-c3nc4ccccc4[nH]3)cc2)c1 | 36% | 20% | 0 | 100% (active) | inactive | inactive | inactive | inactive
13 | O=C(Nc1ccc2c(c1)CCC2)c1ccc(CN2CCCN(Cc3cccc(O)c3)CC2)cc1 | 46% | 45% | -1 | 88% (active) | inactive | inactive | inactive | inactive
14 | CN1Cc2ccc(NS(=O)(=O)c3ccc(-c4ccoc4)cc3)cc2C1 | 2% | -3% | -2 | 97% (active) | inactive | inactive | inactive | inactive
15 | COc1ccc(NC(=O)NC2CCN(CCCCCNC(=O)/C=C/c3ccc(Cl)c(Cl)c3)C2)c(OC)c1 (configuration not stated) | 9% | 24% | -3 | 96% (active) | inactive | inactive | inactive | inactive
16 | Cc1cccn2c(=O)c3cc(C(=O)NCCN4CCOCC4)c(=N)n(CCc4ccccc4)c3nc12 | 85% (active) | 13% | 1 | 100% (active) | inactive | inactive | inactive | inactive
17 | O=C(/C=C/c1ccc(Br)cc1)NCCCCCN1CCC(c2c[nH]c3ccccc23)CC1 | 19% | 73% (active) | -2 | 99% (active) | inactive | inactive | inactive | inactive
18 | O=c1cc(NCCCNCc2ccc(C(F)(F)F)c(F)c2)[nH]c2ccccc12 | 26% | 5% | 4 | 93% (active) | inactive | inactive | inactive | inactive
19 | O=C(NCCN1CCCC1)c1ccc(-c2cccc(-c3nc4ccc(F)cc4[nH]3)c2)cc1 | 2% | 29% | 1 | 100% (active) | inactive | inactive | inactive | inactive
